High-throughput results from PubChem.
Shown are actives, neighbours in structure and some others; about 2.6% of the full set was active somewhere.
GLP-1R agonist: agonists of human GLP-1 receptor. hit rate 0.007% among 380,000. HEK293 GLP-1R CRE-luciferase, luminescence, 4-6 h; cells express a hypersensitive GLP-1R form. P43220. Potency, µM (top dose mostly 45.6 µM), for inactives: top-dose activation, actives largely listed as activators; further: % of control where 0% means no effect
Target sequence (P43220 whole entry, looked up): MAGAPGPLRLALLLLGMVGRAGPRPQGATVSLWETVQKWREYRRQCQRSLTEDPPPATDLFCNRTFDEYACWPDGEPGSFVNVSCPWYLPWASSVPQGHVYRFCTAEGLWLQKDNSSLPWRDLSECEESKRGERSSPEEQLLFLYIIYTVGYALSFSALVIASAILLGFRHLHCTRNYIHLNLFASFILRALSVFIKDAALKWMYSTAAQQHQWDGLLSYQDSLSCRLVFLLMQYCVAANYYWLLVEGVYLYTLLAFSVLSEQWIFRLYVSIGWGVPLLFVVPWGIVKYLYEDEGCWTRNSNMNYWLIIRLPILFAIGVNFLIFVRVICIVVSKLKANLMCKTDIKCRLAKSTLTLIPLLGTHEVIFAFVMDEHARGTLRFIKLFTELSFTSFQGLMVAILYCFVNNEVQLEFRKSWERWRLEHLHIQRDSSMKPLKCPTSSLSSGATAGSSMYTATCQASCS
BRCA1 expr act: BRCA1 expression activation; Potency, µM (top dose mostly 46.1 µM), for inactives: at the top dose activation, actives largely listed as activators; hit rate 1.1% among 380,000; MCF7-BRCA1-FFLuc reporter, luminescence, 48 h; response scale: scaled: vehicle 0%, 10 µM genistein 100%; further: nearly all actives have a fitted effect of over 80% in size
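Activators of BRCA1 expression were detected as increased firefly luciferase luminescence in engineered MCF7 cells after 48 h compound incubation. Signals were scaled to genistein 10 microM as full activation.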
GLP-1R inv ag: GLP-1 receptor (human) inverse agonism; P43220; HEK293 GLP-1R CRE-luciferase, luminescence, 24 h; GLP-1R form is constitutively active; Potency, µM (doses to about 38.3 µM), for the others: at the highest dose activity change, negative = inhibition, most hits filed as inhibitors; hit rate 1.6% among 410,000; further: on the % scale 0 is the no-effect control and ±100 the full control effect; nearly all actives have a fitted effect of over 55% in size
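Inverse agonists were sought by their lowering of basal cAMP reporter luciferase output in HEK293 cells stably carrying constitutively active human GLP-1R, after 24 h compound treatment.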
HEK293 tox: cytotoxic in the GLP-1 receptor inverse agonist counter-screen; HEK293 cAMP-luciferase reporter cells, luminescence, 24 h; AID 624418; Potency, µM (highest dose often 38.3 µM), inactives show at the highest dose activity change, negative = inhibition, hits mostly inhibitors; hit rate 0.13% among 410,000;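 further: loss of luciferase light is scored as toxicity; on the % scale 0 is the no-effect control and ±100 the full control effect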
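Cells in DMEM/10% Nu serum/1% pen-strep, 1536-well format. Pre-incubated 12 h, dosed with 23 nL compound, incubated a further 24 h. Luciferase detection, 12 min at room temp, luminescence.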
An asterisk follows results filed as active; ? = inconclusive; . = no result shown. The call rests on the fitted dose curve; in most records, active means well fitted curve in the direction sought with a large enough effect; inconclusive means small, poorly fitted or top-dose-only effect, or another doubt; inactive means no such curve, though single readings can be large; an effect the other way counts as inactive or inconclusive. Potency means the concentration at half of the fitted maximal effect.

SMILES | GLP-1R agonist | BRCA1 expr act | GLP-1R inv ag | HEK293 tox
C=C1NN(Cc2ccccc2)C(=O)N1c1ccc(OC)cc1 | . | 13.4% | . | .
CC(C)C[C@@H](CN1CCCC1CN1C(=S)NC[C@@H]1Cc1ccc(O)cc1)N1C[C@H](Cc2ccc(O)cc2)N(CCc2ccccc2)C1=S (stereo partly drawn) | -2.1% | -79.0% | 7.94µM* | ?
O=C(Oc1ccc(C(=S)N2CCOCC2)cc1Br)c1cc(Cl)ccc1Cl | 0.8% | 10.0% | 2.6% | -10.5%
Cc1nn(C)cc1/C=C/C(=O)c1ccc(O)cc1 | -1.6% | 90.6% | 61.3% | 4.1%
COc1ccc(NC(=O)CSC2=Nc3ccccc3C3=NC(CCC(=O)NC4CCCCC4)C(=O)N23)cc1Cl (stereo not drawn) | . | . | 2.5% | 3.0%
CC(=O)Nc1cccc(NC(=O)c2ccc(COc3ccccc3)cc2)c1 | 21.8% | 2.24µM* | 10.9% | -2.5%
Cc1cc(C)n(CCc2nc3c4ccccc4nc(N4CCN(c5ccccc5)CC4)n3n2)n1 | . | 5.8% | -6.3% | -6.6%
O=C(NCCN1CCCC1)c1ccc(Cl)cc1 | -4.5% | 4.3% | -4.1% | 6.6%
Cn1c(=NC(=O)CS(=O)(=O)c2ccccc2)sc2cc(F)ccc21 | 14.2% | 5.01µM* | 8.5% | 8.1%
CC(=O)N(C)C[C@@H]1Oc2ncc(Br)cc2C(=O)N([C@H](C)CO)C[C@@H]1C | 4.1% | 1.8% | -2.8% | 3.2%
CCc1nc(SCc2ccc(Cl)cc2)n[nH]1 | 5.0% | ? | -1.8% | -3.0%
COc1ccc(-n2nc(C(=O)NCC(=O)NCc3cccc(F)c3)c3ccccc3c2=O)cc1Cl | 11.0% | -18.6% | -21.3% | -3.0%
Cc1ccc(NC(=O)C2(c3ccccc3)CCCC2)nc1 | 0.2% | -12.6% | 3.55µM* | -7.5%
COc1cccc2cc(-c3nc(Nc4cccc(C)c4C)sc3C)c(=O)oc12 | . | . | 10µM* | 0.8%
CNC1CC(N)[C@H](O)[C@@H](O[C@@H]2OC(CO)C3OC4(OC(C(N)CO)C(O)C(O)C4O)O[C@@H]3[C@H]2O)C1O (stereo partly drawn) | 7.2% | . | . | .
CC(=O)N1c2ccccc2CC1C(=O)N1CCN(c2ccccc2)CC1 (stereo not drawn) | . | . | -6.1% | -7.4%
CCN(CC)CCNC(=O)COc1ccc(OC)cc1 | 0.0% | -17.6% | 1.5% | -4.8%
Clc1cccc2sc(N3CCOCC3)nc12 | ? | 15.8µM* | 31.5% | 28.0%
CCc1ccc(C2C(C(=O)Nc3ccccc3C)=C(C)Nc3nc(SCc4cccc(OC)c4)nn32)cc1 (stereo not drawn) | . | . | 1.0% | 0.2%
Cc1ccnc(NC(=O)c2ccc(Cl)c(S(=O)(=O)N3CCCCC3)c2)c1 | 19.3% | 50.8% | ? | -0.6%
O=C(NCC(c1ccco1)N1CCCC1)c1sc2ccccc2c1Cl (stereo not drawn) | 20.9% | 17.0% | -24.1% | -15.0%
Cc1ccccc1CN1CCN(C(=O)c2cccc3ccccc23)CC1 | 1.8% | -19.9% | 10µM* | -6.8%
O=C(C[n+]1cc(Br)cc(Br)c1)c1ccc(I)cc1 | . | 0.0% | . | .
CCN(CC)c1ccc(N=Nc2nn(C)c(C)c2[N+](=O)[O-])cc1 | 18.1% | ? | 6.4% | 4.47µM*
CCOC(=O)N1CCN(S(=O)(=O)c2ccc(C(=O)N(CCCN(C)C)c3nc4c(C)c(C)ccc4s3)cc2)CC1 | 6.0% | -39.6% | ? | -10.9%
SMILES | GLP-1R agonist | BRCA1 expr act | GLP-1R inv ag | HEK293 tox
c1ccc(Nc2nc(NCc3ccco3)c3ccccc3n2)cc1 | -9.2% | -61.3% | 2.24µM* | ?
Cc1cccc(COc2ccc(/C=N/NC(=O)c3nnn(-c4nonc4N)c3CN3CCCCC3)cc2)c1 | 0.8% | 57.1% | 15.5% | 1.3%
CCCC1CC(C)(c2csc(Nc3ccc(OCC)cc3)n2)OC1=O (stereo not drawn) | 10.5% | -46.8% | 11.2µM* | -18.0%
CCOc1ccccc1Nc1sc(C(=O)c2ccccc2)c(N)c1C(=O)Nc1ccc(F)cc1 | . | . | -17.2% | 1.3%
O=C(Cc1ccc(NC(=O)N2CCCCc3ccccc32)cc1)Nc1ccccc1Br | . | -2.3% | 3.16µM* | -16.1%
COc1ccccc1/C=C/C=N/NC(=O)c1ccccn1 | 11.8% | 5.01µM* | 6.7% | -5.0%
Cc1cc(N2CCCC2)nc(SCC(=O)c2ccccc2)n1 | 0.3% | -3.6% | 24.9% | 5.4%
CC(C)Cn1c(=O)c2ccccc2c2ccccc2c1=O | 7.9% | 16.4% | -6.0% | -7.4%
c1ccc2c(c1)-c1cccc3cncc-2c13 | 15.1% | 51.1% | 3.4% | 12.4%
COc1ccc(C2c3[nH]c4ccccc4c3C[C@H]3C(=O)N(C4CCN(Cc5ccccc5)CC4)CC(=O)N23)cc1OC (stereo partly drawn) | -4.7% | -14.1% | 12.6µM* | -15.9%
COc1cccc(NC(=O)C(NCC2CCCCC2)c2ccccc2)c1 (stereo not drawn) | 7.7% | -5.8% | 10µM* | -7.3%
CCC[C@H]1CN(c2ccc(Br)cc2)C(=O)[C@@H]1CC(=O)Nc1ccc(OC)cc1 | -1.9% | -21.8% | 7.94µM* | -7.5%
Cc1ccc(-n2nnc(-c3cccnc3Cl)n2)cc1 | 14.6% | 3.55µM* | 7.9% | -26.5%
CCc1ccc(CNC(=O)C2CCN(S(=O)(=O)N3CCCCC3)CC2)cc1 | 0.6% | 1.0% | ? | 7.3%
CN(C)CCCNC(=O)c1ccc(Cl)c(S(=O)(=O)N2CCCCCC2)c1 | 0.3% | -12.3% | 10µM* | 2.7%
Clc1ccccc1OCCN1CCCCC1 | 0.6% | -2.0% | 8.2% | 8.1%
CC1CN(Cc2ccccc2)c2ccccc2NC1=S (stereo not drawn) | -3.2% | 2.8% | 11.2µM* | ?
CC(=O)Nc1ccc(C(=O)COC(=O)C2CC2C)c(F)c1 (stereo not drawn) | 6.9% | 6.31µM* | -15.6% | -7.1%
O=C(O)c1ccccc1NC(c1ccccc1)c1ccc(Cl)cc1 (stereo not drawn) | 5.1% | -10.7% | 11.2µM* | -10.6%
c1ccc(COc2ccc(CN3CCN(c4ccccn4)CC3)cc2)cc1 | 0.2% | 2µM* | ? | -10.6%
CN(C)S(=O)(=O)Nc1ccc(-c2cn3ccsc3n2)cc1 | 10.6% | 11.2µM* | 12.3% | 0.5%
S=C(Nc1ccccn1)c1ccccn1 | -16.7% | 7.08µM* | 0.891µM* | 1µM*
CC(C)c1ccc(NC(=O)CCCc2nc(-c3ccc(Cl)cc3)no2)cc1 | . | . | 9.4% | 3.8%
CC(=O)Nc1cccc(OCc2ccc([N+](=O)[O-])cc2)c1 | 5.1% | 11.2µM* | 34.1% | -10.4%
Cc1ccc(C)c(N2CCN(C(=O)c3ccc(Nc4nc5ccccc5n5nnnc45)cc3)CC2)c1 | . | . | 7.8% | 0.4%
SMILES | GLP-1R agonist | BRCA1 expr act | GLP-1R inv ag | HEK293 tox
Cn1c(NCCCCO)nc2c1c(=O)n(Cc1ccc(Cl)cc1)c(=O)n2C | . | . | -11.9% | -14.8%
Cc1cccc(-n2nnnc2SCC(=O)Nc2ccc(N3CCN(C)CC3)cc2)c1 | 2.6% | -25.9% | ? | -18.1%
CCCc1cc(=O)n2[nH]c(-c3ccccc3)cc2n1 | -27.8% | 53.3% | 3.1% | -11.3%
COC(=O)[C@]12CCCCC=C1N(Cc1ccc(Cl)cc1Cl)C(=O)[C@H](CC(=O)N1CCC(c3ccccc3)CC1)C2 | -2.9% | -1.9% | 11.2µM* | 3.8%
CC(=O)c1ccc(N2CCN(c3ncccn3)CC2)cc1 | 23.3% | 10µM* | 20.7% | 7.4%
Cc1cc(SCC(=O)NCC(c2cccs2)N2CCOCC2)c(C)cc1Br (stereo not drawn) | 0.3% | -34.8% | 11.2µM* | 1.2%
